Screens from PubChem BioAssay.
A selection: hits, their analogues and other compounds. The true share with any hit is near 3.1%.
EWS-Fli block – blocks EWS/Fli oncoprotein-driven transcription. A673 NR0B1-luciferase reporter, viability-normalised. inhibition, % at 12.6 µM. hit rate 0.67% among 350,000;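 active = mean inhibition of at least 50% after viability correction, with every replicate also passing that limit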;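 note: firefly luciferase signal divided by Alamar Blue viability fluorescence both relative to DMSO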
LMP1 NFkB inh – Epstein-Barr LMP1 NF-kappaB reporter inhibition. LMP1-induced NF-kappaB luciferase reporter cells, luminescence. inhibition, % at 12.5 µM. hit rate 0.69% among 350,000. AID 504558; in the data active = inhibition above about 41%;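 note: 0% = neutral control wells and 100% = reference inhibitor control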
PAX8 reporter – inhibitors of PAX8 transcriptional activity in RMG-I cells | inhibition, % at 12.6 µM | RMG-I TPO-luciferase reporter, SteadyGlo, 24 h | hit rate 1.2% among 360,000;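 active = mean replicate inhibition at least 60% with every replicate also reaching 60%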;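 note: luciferase light reporting Pax8 driven TPO promoter activity; plate controls were median of neutral control wells for no effect and mitoxantrone controls for full effect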
LGR2 inh – Drosophila LGR2 receptor signaling inhibition; HEK293 LGR2, CRE-luciferase, bursicon-stimulated, 4 h; inhibition, % at 9.99 µM; hit rate 0.35% among 380,000; AID 720647;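 active = drop in luminescence signal, shown as inhibition above about 50% in the replicate tests, limit read from the data, passing the limit was not always enough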;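 note: agonist challenge used bursicon conditioned medium at about half maximal strength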
TWEAK-Fn14 inh – TWEAK-Fn14 signaling inhibition. inhibition, % at 10 µM. TWEAK-stimulated Fn14 reporter cells, luciferase luminescence, 8 h. hit rate 2% among 360,000; in the data active = inhibition above about 50%
TROY signal inh – blocks TROY-dependent signaling in reporter cells. Q293 LMP1-TROYcd NF-kB luciferase reporter, 4 h. inhibition, % at 10 µM. hit rate 0.98% among 360,000. AID 1347056;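 active = compounds whose plate-normalised and pattern-corrected inhibition of the luciferase reporter signal at the single screening dose is 50% or more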
An asterisk follows results filed as active; · = no result given; ! = a repeat was not active.

SMILES	EWS-Fli block	LMP1 NFkB inh	PAX8 reporter	LGR2 inh	TWEAK-Fn14 inh	TROY signal inh
Cc1ccccc1-c1cc(C(=O)Nc2sc(C(=O)OC(C)C)c(C)c2C#N)c2ccccc2n1	·	32	81*	·	62*	58*
CC(C)c1ccc(/C=C/C(=O)Nc2nc3ccc([N+](=O)[O-])cc3s2)cc1	·	-5	3	·	-10	-19
C=CCSc1nnc(NC(=O)c2nc(SCC)ncc2Cl)s1	16	-15	·	-8	-10	0
COc1ccccc1CNc1nc(NCc2ccccc2F)c2sccc2n1	·	·	·	·	90*	58*
C[C@@H]1CN([C@H](C)CO)C(=O)c2cc(NC(=O)Nc3ccc(C(F)(F)F)cc3)ccc2O[C@@H](C)CCCCO[C@H]1CN(C)C(=O)NC1CCCCC1	17	·	96*	23	·	·
C[C@H]1CN([C@@H](C)CO)C(=O)c2cc(NS(=O)(=O)c3ccccc3)ccc2O[C@H]1CN(C)S(=O)(=O)c1ccc(F)cc1	-5	·	12	2	·	·
C[C@H](CO)N1C[C@H](C)[C@@H](CN(C)C(=O)Cc2ccncc2)Oc2cc(C3=CCCCC3)ccc2S1(=O)=O	12	·	26	7	·	·
CC(C)Sc1nc(SCC(=O)O)c2c3c(sc2n1)COC(C)(C)C3	-18	-10	-55	6	-15	-44
CCCNC(=O)N1CC2(C1)[C@H](c1ccccc1)[C@H](CO)N2C(=O)C1CC1	2	·	-2	-15	·	·
COc1ccc(CC(N)c2csc(NC(=O)Nc3ccccc3Cc3ccccc3)n2)cc1 (stereo unspecified)	58*	·	24	-6	-16	-5
C[C@H](CO)N1C[C@H](C)[C@H](CN(C)Cc2ccc(-c3ccccc3)cc2)Oc2ccc(NC(=O)C3CC3)cc2C1=O	3	·	·	1	·	·
N#CCCNC(=O)Cn1c(COc2ccc(Cl)cc2)nc2ccccc21	-9	-6	70*	-7	4	-36
Cc1ccc2oc(-c3ccc(NC(=O)c4cccnc4)cc3)nc2c1	·	-18	·	-7	56*	13
COc1ccc(NC(=O)CSc2nnc(-c3cccs3)n2-c2ccccc2)cc1	·	9	·	·	54*	-27
O=C(C[n+]1ccccc1)Nc1nc2ccccc2s1	·	3	-5	-6	-7	40
Cc1ccc(NC(=O)c2c([N+](=O)[O-])cnn2C)cc1C	3	-2	-26	7	-21	15
C[C@@H]1CCCCO[C@H](CN(C)S(=O)(=O)c2ccc(F)cc2)[C@H](C)CN([C@@H](C)CO)C(=O)c2cc(NC(=O)Nc3ccc(C(F)(F)F)cc3)ccc2O1	-8	·	58	5	·	·
CN(C)c1cccc(C(=O)NNC(=O)CN2C(=O)C3CC=CCC3C2=O)c1 (stereo unspecified)	-108	-32	-213	-61	53*	53*
Cc1onc(-c2c(Cl)cccc2Cl)c1C(=O)N[C@@H]1C(=O)N2[C@@H]1SC(C)(C)[C@@H]2C(=O)O	4	75*!	3	2	-14	4
C/C(=N\NC(=O)c1ccccc1-n1cccc1)c1ccccn1	12	8	71*	0	-93	-11
C[C@@H]1CCCCO[C@H](CN(C)S(=O)(=O)c2ccccc2)[C@H](C)CN([C@@H](C)CO)C(=O)c2cc(NC(=O)Nc3ccc(C(F)(F)F)cc3)ccc2O1	3	·	64*	25	·	·
O=C(/C=C/c1ccc(Cl)cc1Cl)c1nc2ccccc2[nH]1	·	5	·	·	-18	-22
COc1cccc(NC(=O)N2CCN(c3nc(-c4cccc(OC)c4)cs3)CC2)c1	-5	24	28	-5	67*	37
O=C(C[n+]1cc(-c2ccc(Cl)cc2)n2c1CCCCC2)c1ccccc1	-23	-3	93*	-44	-18	-48
COc1ccccc1N(Cc1cc(=O)[nH]c2ccccc12)C(=O)c1ccccc1	-22	-7	2	3	81*	82*
CCNC(=O)C1(C)CCN(C(=O)c2ccccc2F)C1 (stereo unspecified)	2	·	96*	4	-5	-11
CCOc1ccc(Nc2nc(N)nc(CCl)n2)cc1	48	14	110*	·	18	-49
